Data published in the supplement of paper PMC3334620.
Whole data set: some 33,000 sequences, median “E-score (-0.5 to 0.5)” near -0.017, cut for the highest 2% near 0.3. The sample holds the highest values, similar sequences and a random draw of the others, so the mix is not that of the screen.

The sequences below were run against T1, Sut1 (UniProt P53032) (assay: PBM E-score (8-mer binding enrichment) (E-score (-0.5 to 0.5)); higher = stronger / more preferred TF binding). Settings: protein concentration: 200 nM; construct: GST-full length.
T1 sequence: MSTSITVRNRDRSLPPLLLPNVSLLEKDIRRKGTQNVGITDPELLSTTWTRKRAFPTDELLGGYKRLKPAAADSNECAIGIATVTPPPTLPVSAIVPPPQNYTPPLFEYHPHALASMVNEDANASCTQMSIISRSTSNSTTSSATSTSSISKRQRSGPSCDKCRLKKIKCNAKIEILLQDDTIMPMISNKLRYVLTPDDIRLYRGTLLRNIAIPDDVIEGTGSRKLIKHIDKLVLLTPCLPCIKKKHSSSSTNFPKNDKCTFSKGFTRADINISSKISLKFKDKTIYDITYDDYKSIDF
Method: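 Universal 'all 10-mer' protein binding microarrays (Agilent AMADID 015681) probed with GST-tagged S. cerevisiae TFs (full-length or DBD) made by in vitro transcription/translation (PURExpress), about 100-200 nM. Bound TF was detected with fluorescent anti-GST. Each ungapped 8-mer (which stands for itself and its reverse complement) is scored by the PBM enrichment score (E-score), a modified Wilcoxon-Mann-Whitney statistic from -0.5 to +0.5, computed with the Universal PBM Analysis Suite. Scale: above 0.35 generally sequence-specific binding.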
For TGAATTCA, the “PBM E-score” value was 0.0862.
In the case of ACGCAAAC, the “PBM E-score” value is reported as -0.0168.
In the case of GAAACGCA, the “PBM E-score” value is reported as 0.026.
GGAGTTAA was tested, and the “PBM E-score” value was 0.337.
In the case of ACCGGACG, the “PBM E-score” value is reported as 0.114.
CCGGTCAG was tested, and the “PBM E-score” value was -0.0559.
With GCCGGCGA the “PBM E-score” value was 0.0246.
In the case of ACGGAAAT, the “PBM E-score” value is reported as 0.344.
ATTGAATA was tested, and the “PBM E-score” value was 0.315.
ACGGTCGA was tested, and the “PBM E-score” value was -0.135.
For GCGGACAA, the “PBM E-score” value was 0.23.
With AAGAGCGG the “PBM E-score” value was 0.0491.
For GAACGTGC, the “PBM E-score” value was -0.234.
With AACTAAAG the “PBM E-score” value was 0.195.
AAACCTAT was tested, and the “PBM E-score” value was 0.123.
For CAAGGCCC, the “PBM E-score” value was -0.132.
In the case of ATGAATAA, the “PBM E-score” value is reported as 0.146.
ATGCCATC was tested, and the “PBM E-score” value was 0.0993.
For CGCCGAAA, the “PBM E-score” value was -0.00015.
With AATTTTAT the “PBM E-score” value was 0.317.
With AAGGTCCG the “PBM E-score” value was 0.407.
With CCAGTCCG the “PBM E-score” value was 0.222.
With GACCGTAA the “PBM E-score” value was -0.0628.
In the case of ATAATAAT, the “PBM E-score” value is reported as 0.295.
For CATGAAGC, the “PBM E-score” value was -0.0952.
TACCGGTA was tested, and the “PBM E-score” value was 0.0972.
With TATAAAAA the “PBM E-score” value was 0.318.
With GGCCGGAA the “PBM E-score” value was 0.0761.
TATACGAA was tested, and the “PBM E-score” value was 0.194.
For ATCAAACG, the “PBM E-score” value was 0.132.
For AAGATAAA, the “PBM E-score” value was 0.199.
In the case of TGTTTAAA, the “PBM E-score” value is reported as 0.111.
AAGCCAAC was tested, and the “PBM E-score” value was 0.118.
For GGCCGGAC, the “PBM E-score” value was 0.302.
For CCGGAGTA, the “PBM E-score” value was 0.49.
For ACTGTCAA, the “PBM E-score” value was -0.099.
With GATAAATA the “PBM E-score” value was 0.325.
For TCCCCCGA, the “PBM E-score” value was -0.141.
ACTTAAAA was tested, and the “PBM E-score” value was 0.307.
CACTCCGA was tested, and the “PBM E-score” value was 0.471.
In the case of GAACCGCA, the “PBM E-score” value is reported as 0.0646.
AGAGCACA was tested, and the “PBM E-score” value was -0.0607.
ACTACAAG was tested, and the “PBM E-score” value was 0.0409.
For ACGGACAG, the “PBM E-score” value was -0.0929.
With ACCGACAC the “PBM E-score” value was 0.0514.
For AGTCTCTG, the “PBM E-score” value was -0.12.
For CCGTTCTC, the “PBM E-score” value was 0.0465.
For ACAGCATG, the “PBM E-score” value was -0.124.
For GTTCCAGA, the “PBM E-score” value was -0.0427.
For CTCCGTGC, the “PBM E-score” value was 0.321.
In the case of CGCCGTAG, the “PBM E-score” value is reported as 0.0361.
GTCATACA was tested, and the “PBM E-score” value was 0.226.
With ATCCCGGG the “PBM E-score” value was -0.07.
ATACAGTG was tested, and the “PBM E-score” value was 0.0667.
In the case of ACGCGGAG, the “PBM E-score” value is reported as 0.362.
With TACCCCGA the “PBM E-score” value was 0.324.
With ATCGGATC the “PBM E-score” value was -0.00393.
ATTCTCAG was tested, and the “PBM E-score” value was 0.00054.
CCGGAAGG was tested, and the “PBM E-score” value was 0.169.
AGTTCGGG was tested, and the “PBM E-score” value was 0.0543.
With GATCGGAC the “PBM E-score” value was 0.367.
For ACATCGGC, the “PBM E-score” value was -0.0386.
With ATCCAGAC the “PBM E-score” value was -0.0133.
For ATAACTCC, the “PBM E-score” value was 0.365.
With CAGAGTCA the “PBM E-score” value was -0.379.
For GTCCGAAA, the “PBM E-score” value was 0.447.
GCCCGGTA was tested, and the “PBM E-score” value was -0.187.
GCGGCCGA was tested, and the “PBM E-score” value was -0.139.
With ATAATATA the “PBM E-score” value was 0.301.
For CAAGATTA, the “PBM E-score” value was 0.132.
With ATTTCGAC the “PBM E-score” value was 0.0327.
With AGGAGCCG the “PBM E-score” value was -0.281.
AGGTCGGC was tested, and the “PBM E-score” value was -0.131.
In the case of AGACCGGA, the “PBM E-score” value is reported as 0.277.
For TCCCCGAA, the “PBM E-score” value was 0.228.
For TAAAACAA, the “PBM E-score” value was 0.207.
In the case of AAAAAAAA, the “PBM E-score” value is reported as 0.228.
ATAAATAT was tested, and the “PBM E-score” value was 0.341.
With AAGTCCGC the “PBM E-score” value was 0.486.
AATCCGAC was tested, and the “PBM E-score” value was 0.0553.
With CATCTGAG the “PBM E-score” value was -0.143.
With CACCGAAG the “PBM E-score” value was 0.157.
With CTCCGGTC the “PBM E-score” value was 0.418.
For CGTTCGGC, the “PBM E-score” value was -0.0654.
AAGCTTAT was tested, and the “PBM E-score” value was 0.0714.
For CAACGGAG, the “PBM E-score” value was 0.399.
In the case of AACCAGCT, the “PBM E-score” value is reported as -0.0518.
CATGCGTA was tested, and the “PBM E-score” value was -0.0829.
CCACCGGA was tested, and the “PBM E-score” value was 0.362.
ATCATACG was tested, and the “PBM E-score” value was 0.157.
AGTTATAA was tested, and the “PBM E-score” value was 0.155.
For ACTCCGCT, the “PBM E-score” value was 0.452.
ACACTCGA was tested, and the “PBM E-score” value was -0.106.
For ACCGGAGG, the “PBM E-score” value was 0.133.
In the case of ATTTGCTC, the “PBM E-score” value is reported as 0.141.
For ATGCCGGC, the “PBM E-score” value was -0.0395.
For AGTTCGGA, the “PBM E-score” value was 0.352.
In the case of CCTGTTTC, the “PBM E-score” value is reported as -0.0625.
TAGTCCCA was tested, and the “PBM E-score” value was -0.21.
CGTGCAGA was tested, and the “PBM E-score” value was -0.148.
For CGACATCA, the “PBM E-score” value was 0.143.
In the case of AAATCGGT, the “PBM E-score” value is reported as 0.0195.
In the case of AGCCCGGG, the “PBM E-score” value is reported as 0.0766.
AATCTCCC was tested, and the “PBM E-score” value was -0.268.
For GGGAATAA, the “PBM E-score” value was 0.233.
For AATATATC, the “PBM E-score” value was 0.322.
With ATGGGGAA the “PBM E-score” value was -0.0455.
In the case of ACGTTTGA, the “PBM E-score” value is reported as 0.132.
AGCCACTG was tested, and the “PBM E-score” value was -0.0195.
CCCGAGAA was tested, and the “PBM E-score” value was 0.157.
In the case of CGGTGCAA, the “PBM E-score” value is reported as -0.00847.
For CCTATCGC, the “PBM E-score” value was -0.115.
With AAAATAGC the “PBM E-score” value was 0.0485.
With CAATCTCA the “PBM E-score” value was -0.0455.
AGTAGTGC was tested, and the “PBM E-score” value was -0.185.
CCTACTAC was tested, and the “PBM E-score” value was -0.0856.
With CAGTCACA the “PBM E-score” value was -0.17.
In the case of TCATCGAA, the “PBM E-score” value is reported as 0.0449.
With GCTTCGGA the “PBM E-score” value was 0.324.
With CGTCCGCA the “PBM E-score” value was -0.177.
GAACTTTA was tested, and the “PBM E-score” value was 0.145.
For CACTATCA, the “PBM E-score” value was -0.0232.
For ACCGATCA, the “PBM E-score” value was 0.12.
CTACACAG was tested, and the “PBM E-score” value was -0.108.
In the case of CATCCGGG, the “PBM E-score” value is reported as -0.0527.
GCTCCGCC was tested, and the “PBM E-score” value was 0.0486.
With ATTCGTAC the “PBM E-score” value was 0.154.
With AGTACCTG the “PBM E-score” value was 0.0244.
With AGAAATGG the “PBM E-score” value was -0.012.
With CCATATAG the “PBM E-score” value was -0.0893.
In the case of GAGCCGGA, the “PBM E-score” value is reported as 0.254.
For CGCGGAGC, the “PBM E-score” value was 0.26.
GTTGCGCA was tested, and the “PBM E-score” value was -0.226.
For GGATAGCA, the “PBM E-score” value was 0.0461.
In the case of AACCCCGG, the “PBM E-score” value is reported as 0.438.
AGTCCGGG was tested, and the “PBM E-score” value was 0.485.
For CGGAGTGA, the “PBM E-score” value was 0.451.
In the case of ACTCACAG, the “PBM E-score” value is reported as 0.0594.
With ATAATTTC the “PBM E-score” value was 0.242.
AATAATTC was tested, and the “PBM E-score” value was 0.268.
In the case of AAAACTTG, the “PBM E-score” value is reported as 0.143.
For ACCCGGGC, the “PBM E-score” value was -0.0147.
With ATTATAAG the “PBM E-score” value was 0.193.
For ATCGGACG, the “PBM E-score” value was 0.0416.
In the case of CGAGTCCA, the “PBM E-score” value is reported as -0.139.
In the case of AGATATAT, the “PBM E-score” value is reported as 0.301.
For CGGTGAGA, the “PBM E-score” value was 0.0413.
In the case of ATCGGAGG, the “PBM E-score” value is reported as 0.0998.
AGAGAGCG was tested, and the “PBM E-score” value was -0.0777.
AACCGTCA was tested, and the “PBM E-score” value was -0.0173.
GGAATGAA was tested, and the “PBM E-score” value was 0.166.
CTAATTTC was tested, and the “PBM E-score” value was 0.299.
In the case of CGGTCGGA, the “PBM E-score” value is reported as 0.211.
In the case of GACTGGGC, the “PBM E-score” value is reported as -0.0754.
In the case of CGCTGTAA, the “PBM E-score” value is reported as 0.00093.
With ACCTTCGC the “PBM E-score” value was -0.0159.
With ACGGTGCC the “PBM E-score” value was -0.0952.
With GTCGCAAA the “PBM E-score” value was 0.131.
GACCGGCA was tested, and the “PBM E-score” value was -0.308.
In the case of CCGACTCA, the “PBM E-score” value is reported as 0.0266.
With AGGTCTTC the “PBM E-score” value was -0.256.
With AACTAGGA the “PBM E-score” value was 0.0329.
For CTGCGAGC, the “PBM E-score” value was -0.126.
With CGACCGGA the “PBM E-score” value was 0.191.
For ATGGAGTG, the “PBM E-score” value was -0.0878.
For CCTTAGGA, the “PBM E-score” value was -0.0422.
With TAGTCGGA the “PBM E-score” value was 0.317.
With ACAACTCC the “PBM E-score” value was 0.431.
AACCCCTC was tested, and the “PBM E-score” value was -0.198.
With ACACTCCT the “PBM E-score” value was -0.0674.
With CTTGAATA the “PBM E-score” value was 0.0931.
With AGCCCATA the “PBM E-score” value was -0.137.
For ACTCCGGC, the “PBM E-score” value was 0.489.
In the case of TATATTAA, the “PBM E-score” value is reported as 0.315.
